# SW480 rereplic – A quantitative high throughput screen for small molecules that induce DNA re-replication in SW480 colon adenocarcinoma cells | SW480 DNA re-replication, Hoechst DNA content imaging, 48 h | Potency, µM (top dose mostly 46.1 µM), most hits filed as activators | 1.8% of 340,000 active; further: nearly all actives have a fitted effect of over 55% in size
#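 Cells (250 per well) received 23 nL compound or DMSO by pin tool and were kept 48 hr at 37 C, 5% CO2. Nuclei were then stained with Hoechst for 40 min and scanned for DNA content.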
# ELG1 repair inh – qHTS screen for small molecules that inhibit ELG1-dependent DNA repair in human embryonic kidney (HEK293T) cells expressing luciferase-tagged ELG1 | HEK293T ELG1-luciferase reporter, luminescence, 16 h; DNA damage induced by 5-fluorouridine | Potency, µM (titrated, usually from 46.1 µM), most hits filed as inhibitors | 2.3% of 330,000 active; further: nearly all actives have a fitted effect of over 55% in size
#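 In this reporter screen, reduction of luminescence relative to DMSO vehicle indicated activity. Compounds and 5-fluorouridine were added together to 2,000 cells per well, incubated for 16 hr at 37 °C, then developed with ONE-Glo.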
# MCF10A rereplic – A quantitative high throughput screen for small molecules that induce DNA re-replication in MCF 10a normal breast cells | MCF 10A DNA re-replication, Hoechst nuclear intensity, 48 h | Potency, µM (titrated, usually from 46.1 µM), usual class: activators | 2.9% of 350,000 active | AID 624296, 2012; further: nearly all actives have a fitted effect of over 50% in size
# KB-3-1 tox – qHTS assay for MDR1-selective chemotherapeutics: Primary screen using the parental adenocarcinoma cell KB-3-1 | 1.4% of 400,000 active | KB-3-1 viability, CellTiter-Glo ATP luminescence, 72 h | Potency, µM (doses to about 46.1 µM), usual class: cytotoxic; further: nearly all actives have a fitted effect of over 60% in size
#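 Here the drug-naive KB-3-1 line serves as comparator for MDR sub-line selectivity; cells received compound titrations, 72 h at 37 °C, then CellTiter-Glo readout.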
# KB-V1 cytotox – qHTS assay for MDR1-selective chemotherapeutics: Primary screen using the drug-selected MDR subline cells KB-V1; KB-V1 MDR cells viability, CellTiter-Glo, 72 h; 3.4% of 400,000 active; Potency, µM (top dose mostly 46.1 µM), actives largely listed as cytotoxic; further: nearly all actives have a fitted effect of over 60% in size
#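 Cytotoxicity via CellTiter-Glo luminescence after 72 h compound exposure at 37 degrees C. Cells: drug-selected KB-V1 line, DMEM phenol-red free plus 10% FBS. Compounds tested at multiple concentrations; normalized data fitted to concentration-effect curves.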
# Numbers stand for hits; i = inactive; ? = inconclusive; nt = not tested or not shown. The list is not random: actives were taken first. Their share in the collection is about 8.2%. The call rests on the fitted dose curve; in most records, active means well fitted curve in the direction sought with a large enough effect; inconclusive means small, poorly fitted or top-dose-only effect, or another doubt; inactive means no such curve, though single readings can be large; an effect the other way counts as inactive or inconclusive.
SMILES,SW480 rereplic,ELG1 repair inh,MCF10A rereplic,KB-3-1 tox,KB-V1 cytotox
CCOC(=O)c1ccc(Nc2nc(C(=O)OCC)nc3ccccc23)cc1,i,?,?,i,i
COc1cccc(CN(C)C(=O)c2cc(S(=O)(=O)NCc3ccccc3)ccc2C)c1OC,i,?,i,i,18.4µM
O=S(=O)(Nc1ccc(Br)cn1)c1ccc(Cl)s1,i,i,i,i,i
O=C(NCC(=O)N1CCCC1)NN=Cc1ccccc1O,nt,nt,nt,i,i
CCN(CC)C(=O)c1cccc(-c2csc(C(C)(O)c3cccc(OC)c3)n2)c1 (centres undefined),nt,nt,nt,i,i
O=C(c1ccc(COc2ccc(Cl)cc2)o1)N1CCN(Cc2ccc3c(c2)OCO3)CC1,i,i,?,i,10µM
CCOC(=O)c1c(Nc2cccc(C)c2)nnc(-c2ccccc2)c1-c1ccccc1,nt,nt,nt,16µM,?
O=C1NCCN(Cc2ccoc2)C1CC(=O)N(CCO)Cc1ccccc1 (centres undefined),18µM,i,i,i,i
Clc1ccccc1/C=N/NC1=Nc2cccc3cccc1c23,?,?,?,i,i
COC(=O)c1cc(NC(=O)Cc2cccs2)cc(C(=O)OC)c1,i,?,i,i,i
C=CC[N+]1([C@H]2C[C@H]3[C@@H]4CC[C@H]5C[C@H](O)[C@@H](N6CCOCC6)C[C@]5(C)[C@H]4CC[C@]3(C)[C@H]2OC(C)=O)CCCC1,i,nt,i,nt,nt
Cn1ncc([N+](=O)[O-])c1C(=O)Nc1cccc2ccccc12,i,i,i,i,i
Clc1ccc2nnnc(-c3ccccc3)c2c1,?,?,3.26µM,2.59µM,10.3µM
COc1ccc(-c2cc(=O)c3cc(OC)ccc3o2)cc1,i,?,i,i,i
CN(C)c1nc(NCc2ccccc2)nc(N/N=C/c2ccc3c(c2)OCO3)n1,i,?,23µM,i,?
C[C@]12CC[C@@H]3c4ccc(O)cc4CC[C@H]3[C@@H]1CCC2OC(=O)CCC1CCCC1 (some centres undefined),?,nt,23.7µM,nt,nt
Nc1nc(-c2ccc3c(c2)CCC(=O)N3)cs1,i,?,i,5.17µM,3.66µM
CCN(CC)c1ncnc2c1ncn2[C@H]1CN(Cc2ccc(OC)cc2)C[C@@H](CO)O1,nt,nt,nt,i,i
COc1ccccc1-c1nnc(NC(=O)c2ccc3c(c2)OCO3)s1,5.8µM,i,?,5.8µM,6.5µM
COc1ccc(-c2ccc(-c3noc(C4CCCCC4)n3)c(OC)n2)cc1,i,i,i,i,16µM
O=C(Nc1ccccc1)c1ccc(CN2CCc3ccccc3C2)cc1,i,?,?,?,?
COc1ccc(CN2CCN(C(=O)c3ccc(CNS(=O)(=O)c4ccc(C)cc4)cc3)CC2)c(OC)c1OC,i,9.2µM,i,?,i
COc1ccc(C(=O)NCc2ccc3[nH]c(C)cc3c2)cc1OC,i,?,4.6µM,i,i
COc1ccc(C(=O)c2sc3nc(-c4ccccc4)ccc3c2N)cc1,20.6µM,i,3.66µM,?,i
Cc1[nH]n2c(=O)c3c(nc2c1-c1ccccc1)CCC3,i,i,i,i,i
SMILES,SW480 rereplic,ELG1 repair inh,MCF10A rereplic,KB-3-1 tox,KB-V1 cytotox
Cc1cccc2cc3c(N)c(C(=O)N4CCc5ccccc54)sc3nc12,?,i,?,?,9.2µM
[O-][n+]1c(/C=C/c2ccccc2)ccc2ccccc21,18µM,?,21µM,?,i
CCCCn1c(=O)nc2n(-c3ccc(Cl)cc3)c3ccccc3cc-2c1=O,i,i,i,i,8.2µM
CCOCCn1c(COc2ccc(C)cc2)nc2ccccc21,i,?,i,?,16.4µM
O=C(NNC(=O)c1cccc2ccccc12)c1ccccc1O,7.3µM,i,i,?,i
O=c1cc(Nc2ccc3c(c2)OCCO3)[nH]c(=O)n1C1CCCCC1,11.6µM,?,?,?,i
